Laboratory results: PMC6919601, “Identification of Plasmodium dipeptidyl aminopeptidase allosteric inhibitors by high throughput screening” (PLoS ONE, 2019)
Hit rate of the full screen: of about 110,000 compounds, about 230 (0.21%) showed an effect of 50% or more. The sample as a whole holds a higher share of strong results than the screen did.

Molecular target: DPAP1 (Plasmodium falciparum, UniProt Q8IIJ9)
Test: primary screen, percent inhibition; read by cleavage of a fluorogenic dipeptide substrate; higher = more effect of the substance
Parameters: species or system P. falciparum D10 trophozoite lysates; single well
Protocol: HTS was performed in black 384-well plates. The first and last two columns of each plate contained our negative (DMSO) and positive (10 μM JCP410) controls, and the 20 central columns the test compounds at 10 μM. Compounds were first diluted 50-fold into assay buffer (50 mM sodium acetate, 5 mM MgCl2, 10 mM β-mercaptoethanol, and 0.1% CHAPS, pH 5.5) from a 10 mM DMSO stock plates. One microliter of this 200 μM intermediate stock plate was dispensed into the assay plate. […] After 30 min, the reaction was quenched with 20 μL of 0.5 M acetic acid, and the fluorescent intensity measured at 523 nm (λex = 492 nm) using an Analyst HT multimode plate reader (Molecular Devices).
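Also: 30 min substrate incubation versus DMSO and 10 µM JCP410 controls.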

Sequence of DPAP1 (Q8IIJ9 whole entry, looked up): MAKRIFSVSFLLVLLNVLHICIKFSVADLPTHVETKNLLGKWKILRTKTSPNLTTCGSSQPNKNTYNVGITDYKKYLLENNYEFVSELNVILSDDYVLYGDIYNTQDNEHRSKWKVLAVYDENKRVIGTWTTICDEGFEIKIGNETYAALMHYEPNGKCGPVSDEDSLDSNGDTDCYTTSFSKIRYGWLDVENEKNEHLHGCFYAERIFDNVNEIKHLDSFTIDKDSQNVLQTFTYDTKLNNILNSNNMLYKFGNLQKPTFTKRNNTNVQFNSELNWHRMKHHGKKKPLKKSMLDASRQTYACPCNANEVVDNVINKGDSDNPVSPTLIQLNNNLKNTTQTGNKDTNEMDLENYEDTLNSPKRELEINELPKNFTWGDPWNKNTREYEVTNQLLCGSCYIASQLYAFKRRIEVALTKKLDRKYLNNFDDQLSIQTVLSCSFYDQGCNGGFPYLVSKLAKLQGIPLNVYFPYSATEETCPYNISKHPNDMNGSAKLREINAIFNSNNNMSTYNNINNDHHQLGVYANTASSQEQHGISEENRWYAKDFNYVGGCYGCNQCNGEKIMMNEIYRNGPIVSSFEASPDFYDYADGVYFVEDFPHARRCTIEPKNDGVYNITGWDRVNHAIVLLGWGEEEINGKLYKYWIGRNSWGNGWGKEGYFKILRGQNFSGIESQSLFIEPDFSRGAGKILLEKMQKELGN

Row | SMILES | % Inhibition @ 10 uM [%]
1 | COCCNC(=O)c1noc2c1COc1ccccc1-2 | 60
2 | COc1ccc(OC)c(-n2cc(-c3ccccc3)nc2SC)c1 | 4.49
3 | C(=C\c1ccccc1)/CN1CCN(CCc2ccccc2)CC1 | 1.74
4 | Cc1ccc(NC(=O)COc2ccc(C)cc2C)cc1 | -8.06
5 | CC1CCN(S(=O)(=O)c2ccc(NC(=O)c3ccc(-c4ccccc4)cc3)cc2)CC1 | 2.13
6 | Cc1ccc(-n2c(=S)[nH]c3sc4c(c3c2=O)CCCCC4)cc1 | 11.5
7 | Cc1cc(S(=O)(=O)N2CCC(n3c(O)nc4ccccc43)CC2)ccc1-n1cnnn1 | -0.671
8 | CC(=O)Nc1ccc(Oc2cccc(Oc3ccc(NC(C)=O)cc3)c2)cc1 | -6.02
9 | N#Cc1c(-c2ccc3c(c2)OCO3)cc(-c2ccccc2)nc1S | 11.7
10 | OC1CCCN(Cc2ccc(OC(F)(F)F)cc2)C1 (stereo not shown) | 1.62
11 | CN(Cc1ccco1)C(CNS(=O)(=O)c1ccccc1)c1ccccc1 (stereo not shown) | -0.671
12 | Cc1cc(C)c(C#N)c(SCc2ccccn2)n1 | 66.4
13 | Cc1ccc(C2CC(=O)N3CN(C(C)c4ccccc4)CSC3=C2C#N)cc1 (stereo not shown) | 10.6
14 | Cc1ccc2oc(=O)c3cc(C(=O)Nc4cc(C)on4)sc3c2c1 | -0.646
15 | CCCC1CCC(C2=N/C(=C\c3cc(OC)c(OC)cc3OC)C(=O)O2)CC1 (stereo not shown) | -3.33
16 | Cc1ccc(S(=O)(=O)NC(CC(=O)O)c2cccs2)cc1 (stereo not shown) | 3.64
17 | CCn1c(=S)[nH]c2sc3c(c2c1=O)CCCC3 | 42.2
18 | COC(=O)Nc1ccc(S(=O)(=O)N2CCN(c3ccccc3OC)CC2)cc1 | -5.13
19 | CC1(C)OCCN1C(=O)C(=O)c1c[nH]c2ccccc12 | -2.68
20 | N=C1S/C(=C\c2ccco2)C(=O)N1c1nccs1 | -3.74
21 | Cc1cc(C)c(C#N)c(SCc2ccccc2)n1 | -0.305
22 | CC1(C)Cc2c(c(S)sc(=N)c2C#N)CO1 | 8.27
23 | CC(Oc1ccc(F)cc1)C(=O)Nc1sc2c(c1C(N)=O)CCC2 (stereo not shown) | 2.44
24 | CCOC(=O)c1c(NC(=O)/C=C/C(=O)O)sc2c1CCN(Cc1ccccc1)C2 | -1.92
25 | Cc1c(CC(C)C)nc(N)c(C#N)c1-c1ccccc1 | 99.3
26 | CCc1c(C)sc(NC(=O)COc2ccc(F)cc2)c1C#N | 0.777

Row | SMILES | % Inhibition @ 10 uM [%]
27 | CCN1CCc2c(sc3nc(S)nc(N)c23)C1 | 42.8
28 | CCOc1ccc(-n2nc3ccc(NC(=O)c4ccc5c(c4)OCCO5)cc3n2)cc1 | 17.9
29 | Cc1ccc(C(=O)NCc2nnc(SCC(=O)Nc3nccs3)n2-c2ccccc2)cc1C | -4.97
30 | O=C1N=C(N2CCN(Cc3ccccc3)CC2)S/C1=C\c1cccc(O)c1 | 51
31 | Cc1ccc(C2CC(=O)N3CN(Cc4cccnc4)CSC3=C2C#N)cc1 (stereo not shown) | 43.8
32 | CCNC(=O)/C(C#N)=C/c1c(Oc2cc(C)ccc2C(C)C)nc2ccccn2c1=O | 75.9
33 | CCn1ccnc1C(O)(c1ccccc1)c1ccc(C)cc1 (stereo not shown) | 4.67
34 | CC1=CC2=NC(=O)/C(=C\c3cccn3CCCOc3ccc(C)cc3)C(=N)N2O1 | -1.43
35 | O=C(O)CCC(=O)Nc1ccc(S(=O)(=O)NC2CCCCC2)cc1 | 1.49
36 | O=C1/C(=C/c2ccc(F)cc2)CCC1C1CCCC1 (stereo not shown) | 23.4
37 | Cc1ccnc(NC(=O)c2ccc(-c3ccccc3)s2)c1 | 4.4
38 | COCCN1C(=O)c2ccccc2C(C(=O)Nc2ccc(Cl)cn2)C1c1cccs1 (stereo not shown) | 4.33
39 | Cc1ccc(CNC(=O)c2cc3c(s2)-c2ccccc2S(=O)(=O)C3)cc1 | -0.72
40 | CN(C)CCN(C)C1CCN(Cc2ccccc2)CC1 | 0.162
41 | OC(COc1cccc2ccccc12)CN1CCN(CC(O)COc2cccc3ccccc23)CC1 (stereo not shown) | 51.4
42 | CC1(C)CC2=NC(S)=C(C#N)C(c3cccnc3)C2=C(O)C1 (stereo not shown) | 67.3
43 | O=C1N=C(N2CCN(C3=NC(=O)/C(=C\c4cccc(O)c4)S3)CC2)S/C1=C\c1cccc(O)c1 | 6
44 | Cc1ccc(CNC(=O)c2nn(C)c3c2CSc2ccccc2-3)cc1 | 51.6
45 | O=[N+]([O-])c1ccc(S(=O)(=O)n2cnc3ccccc32)cc1 | 2.81
46 | O=C(c1cccnc1)c1conc1C(=O)c1ccc(Br)cc1 | 91.9
47 | c1ccc2nc3c(nc2c1)[nH]c1ccccc13 | -1.8
48 | CCc1c(C#N)c(S)nc2c1CCC2 | 88.7
49 | CCOC(=O)N1CCN(c2ccc(/C=C(\C#N)c3nc4ccccc4s3)o2)CC1 | 4.67
50 | Cc1cc(Oc2nc3ccccn3c(=O)c2/C=C(\C#N)c2nc3ccccc3[nH]2)ccc1Cl | 92.2
51 | Nc1nc(S)nc2sc3c(c12)CCN(Cc1ccccc1)C3 | 54.1
52 | COc1cccc(CN2CCN(Cc3cccc(C)c3)CC2)c1OC | -4.16
